Assay in all cases: DAPPL (digital affinity profiling via proximity ligation, sequencing); 10 mM Tris-HCl pH 7.5, 50 mM NaCl, 1 mM DTT, 4% glycerol, room temperature, 30 min; GST-TFs on glutathione beads, 16-mer random dsDNA library, 0.1% formaldehyde crosslink after washing; high values mean tight binding
For test [1], the target named is T1, FLI1 (Homo sapiens, UniProt Q01543 1-452).
T1 sequence: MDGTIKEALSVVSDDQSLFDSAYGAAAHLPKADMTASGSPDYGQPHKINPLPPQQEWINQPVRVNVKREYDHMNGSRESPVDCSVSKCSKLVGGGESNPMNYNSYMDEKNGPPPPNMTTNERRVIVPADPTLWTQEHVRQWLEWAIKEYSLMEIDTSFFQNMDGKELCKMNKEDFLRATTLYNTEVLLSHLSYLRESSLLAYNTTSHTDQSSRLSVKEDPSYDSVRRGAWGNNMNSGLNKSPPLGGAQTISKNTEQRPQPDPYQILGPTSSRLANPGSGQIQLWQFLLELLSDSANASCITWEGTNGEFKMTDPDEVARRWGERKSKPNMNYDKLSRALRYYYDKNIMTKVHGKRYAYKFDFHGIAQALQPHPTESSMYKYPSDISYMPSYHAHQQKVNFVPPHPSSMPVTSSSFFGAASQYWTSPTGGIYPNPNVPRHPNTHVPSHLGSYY
The settings on record: protein: recombinant; tags: N-terminal GST; dsDNA, one strand shown. A digest of the protocol: (§1)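 Pools of DNA-barcoded human transcription factors, expressed in yeast as GST fusions on glutathione beads and combined with a tag-only sample, were incubated with 200 nmole of a 16-mer random double-stranded DNA library. Incubation took 30 min at room temperature in Tris/NaCl/DTT/glycerol buffer and was followed by washing, 0.1% formaldehyde crosslinking, proximity ligation (BsaI/T4 ligase, 1 h, 37 °C), PCR amplification and sequencing on an Illumina NextSeq500. Binding signal is the ratio of a hexamer's read frequency for a factor to its frequency for the tag-only sample.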

Test [2] has as its target T2, ELK1 (Homo sapiens, UniProt P19419 1-428).
T2 sequence: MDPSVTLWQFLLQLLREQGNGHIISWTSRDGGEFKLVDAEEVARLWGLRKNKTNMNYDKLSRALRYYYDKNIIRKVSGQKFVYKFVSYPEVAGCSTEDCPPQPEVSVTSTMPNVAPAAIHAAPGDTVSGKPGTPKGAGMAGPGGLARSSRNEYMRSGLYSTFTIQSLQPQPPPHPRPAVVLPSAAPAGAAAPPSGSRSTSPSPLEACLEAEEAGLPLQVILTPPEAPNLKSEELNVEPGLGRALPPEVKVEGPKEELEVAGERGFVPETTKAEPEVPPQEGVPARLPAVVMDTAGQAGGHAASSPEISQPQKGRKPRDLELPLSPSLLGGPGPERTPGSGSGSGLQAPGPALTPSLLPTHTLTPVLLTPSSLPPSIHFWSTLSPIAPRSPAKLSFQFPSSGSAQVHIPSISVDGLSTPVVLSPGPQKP
The settings on record: protein: recombinant; tags: N-terminal GST; dsDNA, one strand shown. A digest of the protocol:
as §1

For test [3], the target named is T3, GABPA (Homo sapiens, UniProt Q06546 1-454).
T3 sequence: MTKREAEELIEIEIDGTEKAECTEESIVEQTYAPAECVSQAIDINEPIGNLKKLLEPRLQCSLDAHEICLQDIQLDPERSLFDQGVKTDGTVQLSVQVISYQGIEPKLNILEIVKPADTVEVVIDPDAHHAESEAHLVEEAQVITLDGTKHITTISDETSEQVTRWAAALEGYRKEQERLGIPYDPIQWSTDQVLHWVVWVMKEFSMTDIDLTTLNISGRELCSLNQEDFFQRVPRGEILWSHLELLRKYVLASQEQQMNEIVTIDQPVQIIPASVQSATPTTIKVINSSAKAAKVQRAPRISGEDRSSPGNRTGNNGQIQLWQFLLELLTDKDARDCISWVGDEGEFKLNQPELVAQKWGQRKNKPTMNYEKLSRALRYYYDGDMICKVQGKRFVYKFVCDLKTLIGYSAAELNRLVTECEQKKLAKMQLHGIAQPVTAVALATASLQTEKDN
The settings on record: protein: recombinant; tags: N-terminal GST; dsDNA, one strand shown. Summed up:
as §1

The target of test [4] is T4, ERG (Homo sapiens, UniProt P11308 1-479).
T4 sequence: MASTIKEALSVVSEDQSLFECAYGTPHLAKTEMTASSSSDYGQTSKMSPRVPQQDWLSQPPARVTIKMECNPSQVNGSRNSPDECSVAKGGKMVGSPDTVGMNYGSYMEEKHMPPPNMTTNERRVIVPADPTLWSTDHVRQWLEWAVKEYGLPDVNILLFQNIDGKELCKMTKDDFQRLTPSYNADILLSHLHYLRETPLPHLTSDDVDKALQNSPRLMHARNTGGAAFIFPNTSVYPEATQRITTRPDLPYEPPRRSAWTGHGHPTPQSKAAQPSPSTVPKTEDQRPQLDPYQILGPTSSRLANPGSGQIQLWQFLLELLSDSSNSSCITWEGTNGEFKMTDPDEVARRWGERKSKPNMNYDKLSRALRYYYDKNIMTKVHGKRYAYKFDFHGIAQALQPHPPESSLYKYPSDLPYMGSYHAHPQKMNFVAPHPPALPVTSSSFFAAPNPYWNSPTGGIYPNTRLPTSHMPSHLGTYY
The settings on record: protein: recombinant; tags: N-terminal GST; dsDNA, one strand shown. A digest of the protocol: as §1

In test [5] the target is ELF1 (Homo sapiens, UniProt P32519 1-619). The settings on record: protein: recombinant; tags: N-terminal GST; dsDNA, one strand shown. Summed up:
as §1

The target in test [6] is T5, EHF (Homo sapiens, UniProt Q9NZC4 1-300).
T5 sequence: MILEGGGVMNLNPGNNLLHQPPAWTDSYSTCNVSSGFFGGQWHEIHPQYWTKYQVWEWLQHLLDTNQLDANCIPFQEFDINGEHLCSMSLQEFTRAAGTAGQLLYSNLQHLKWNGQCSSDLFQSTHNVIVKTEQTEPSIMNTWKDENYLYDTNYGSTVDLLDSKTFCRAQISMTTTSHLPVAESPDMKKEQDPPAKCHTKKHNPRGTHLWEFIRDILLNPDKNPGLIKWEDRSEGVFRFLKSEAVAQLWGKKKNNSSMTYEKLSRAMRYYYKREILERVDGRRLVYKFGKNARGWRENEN
The settings on record: protein: recombinant; tags: N-terminal GST; dsDNA, one strand shown. A digest of the protocol:
as §1

For test [7], the target named is SPI1 (Homo sapiens, UniProt P17947 1-270). As to conditions: protein: recombinant; tags: N-terminal GST; dsDNA, one strand shown. Summed up: as §1
For test [8], the target named is SPIB (Homo sapiens, UniProt Q01892 1-262). As to conditions: protein: recombinant; tags: N-terminal GST; dsDNA, one strand shown. A digest of the protocol:
as §1

In test [9] the target is T6, ELK3 (Homo sapiens, UniProt P41970 1-407).
T6 sequence: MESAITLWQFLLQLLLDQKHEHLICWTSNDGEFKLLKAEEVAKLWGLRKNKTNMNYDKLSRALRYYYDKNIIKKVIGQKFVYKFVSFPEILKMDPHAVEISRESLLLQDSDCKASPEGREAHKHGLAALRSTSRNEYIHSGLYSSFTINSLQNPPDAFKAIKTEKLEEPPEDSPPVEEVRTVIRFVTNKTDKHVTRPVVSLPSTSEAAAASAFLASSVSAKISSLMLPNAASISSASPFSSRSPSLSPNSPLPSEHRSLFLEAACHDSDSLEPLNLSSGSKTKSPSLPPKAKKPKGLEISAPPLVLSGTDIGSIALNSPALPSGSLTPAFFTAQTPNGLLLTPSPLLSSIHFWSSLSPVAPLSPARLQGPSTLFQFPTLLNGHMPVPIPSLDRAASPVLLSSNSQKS
As to conditions: protein: recombinant; tags: N-terminal GST; dsDNA, one strand shown. A digest of the protocol: as §1

Test [10] has as its target T7, FEV (Homo sapiens, UniProt Q99581 1-238).
T7 sequence: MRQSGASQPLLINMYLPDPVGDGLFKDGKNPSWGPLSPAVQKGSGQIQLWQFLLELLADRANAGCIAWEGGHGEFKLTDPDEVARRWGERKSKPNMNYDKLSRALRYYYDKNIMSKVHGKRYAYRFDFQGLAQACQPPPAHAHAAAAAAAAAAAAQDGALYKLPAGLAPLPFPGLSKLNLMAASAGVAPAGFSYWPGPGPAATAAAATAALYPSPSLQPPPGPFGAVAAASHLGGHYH
As to conditions: protein: recombinant; tags: N-terminal GST; dsDNA, one strand shown. A digest of the protocol: as §1

The target in test [11] is ETV5 (Homo sapiens, UniProt P41161 1-510). The settings on record: protein: recombinant; tags: N-terminal GST; dsDNA, one strand shown. Summed up: as §1
Sequence of ETV5 (P41161 whole entry): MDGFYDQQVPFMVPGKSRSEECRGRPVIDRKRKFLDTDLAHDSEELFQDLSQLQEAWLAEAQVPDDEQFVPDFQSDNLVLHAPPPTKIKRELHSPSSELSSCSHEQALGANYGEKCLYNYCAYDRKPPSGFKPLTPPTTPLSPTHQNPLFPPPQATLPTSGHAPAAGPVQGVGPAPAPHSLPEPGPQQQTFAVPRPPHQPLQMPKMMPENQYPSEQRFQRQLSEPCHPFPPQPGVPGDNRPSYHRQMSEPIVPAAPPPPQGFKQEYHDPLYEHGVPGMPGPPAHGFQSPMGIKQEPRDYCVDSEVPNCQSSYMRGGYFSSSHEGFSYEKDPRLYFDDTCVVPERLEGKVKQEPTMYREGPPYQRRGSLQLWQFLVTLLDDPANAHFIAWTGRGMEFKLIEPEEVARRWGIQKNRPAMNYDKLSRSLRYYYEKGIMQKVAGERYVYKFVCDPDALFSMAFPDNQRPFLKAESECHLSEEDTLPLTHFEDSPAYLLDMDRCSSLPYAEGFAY
The target in test [12] is HSF1 (Homo sapiens, UniProt Q00613 1-529). As to conditions: protein: recombinant; tags: N-terminal GST; chain copies: 3; dsDNA, one strand shown. Summed up:
as §1

Test [13] addresses T8, SPIC (Homo sapiens, UniProt Q8N5J4 1-248).
T8 sequence: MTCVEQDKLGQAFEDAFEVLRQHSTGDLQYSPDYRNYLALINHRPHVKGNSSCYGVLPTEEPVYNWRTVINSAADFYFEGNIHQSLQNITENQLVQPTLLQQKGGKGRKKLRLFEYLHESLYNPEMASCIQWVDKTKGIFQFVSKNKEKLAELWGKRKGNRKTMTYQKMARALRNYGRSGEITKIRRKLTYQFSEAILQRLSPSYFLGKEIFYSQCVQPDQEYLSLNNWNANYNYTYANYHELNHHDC
As to conditions: protein: recombinant; tags: N-terminal GST; dsDNA, one strand shown. Summed up: as §1

Test [14] deals with ELF4 (Homo sapiens, UniProt Q99607 1-663). The settings on record: protein: recombinant; tags: N-terminal GST; dsDNA, one strand shown. A digest of the protocol: as §1
Sequence of ELF4 (Q99607 whole entry): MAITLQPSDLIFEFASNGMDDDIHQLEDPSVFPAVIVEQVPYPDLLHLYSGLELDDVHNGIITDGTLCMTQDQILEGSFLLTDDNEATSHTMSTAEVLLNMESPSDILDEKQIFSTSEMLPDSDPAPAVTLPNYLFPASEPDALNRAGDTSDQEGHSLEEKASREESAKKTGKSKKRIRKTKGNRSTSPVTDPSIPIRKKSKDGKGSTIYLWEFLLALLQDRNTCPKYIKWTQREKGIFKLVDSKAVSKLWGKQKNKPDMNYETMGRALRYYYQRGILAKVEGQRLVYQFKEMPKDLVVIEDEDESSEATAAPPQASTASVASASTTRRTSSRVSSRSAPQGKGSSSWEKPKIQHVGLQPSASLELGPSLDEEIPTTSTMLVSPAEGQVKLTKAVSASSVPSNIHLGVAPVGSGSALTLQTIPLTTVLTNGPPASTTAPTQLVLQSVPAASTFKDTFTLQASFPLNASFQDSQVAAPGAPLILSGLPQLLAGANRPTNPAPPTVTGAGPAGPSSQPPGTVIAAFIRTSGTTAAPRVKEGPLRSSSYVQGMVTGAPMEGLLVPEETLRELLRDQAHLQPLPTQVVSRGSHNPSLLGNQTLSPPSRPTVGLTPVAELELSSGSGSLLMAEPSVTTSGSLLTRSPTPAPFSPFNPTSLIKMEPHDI
In test [15] the target is T9, ELK4 (Homo sapiens, UniProt P28324-2 1-405).
T9 sequence: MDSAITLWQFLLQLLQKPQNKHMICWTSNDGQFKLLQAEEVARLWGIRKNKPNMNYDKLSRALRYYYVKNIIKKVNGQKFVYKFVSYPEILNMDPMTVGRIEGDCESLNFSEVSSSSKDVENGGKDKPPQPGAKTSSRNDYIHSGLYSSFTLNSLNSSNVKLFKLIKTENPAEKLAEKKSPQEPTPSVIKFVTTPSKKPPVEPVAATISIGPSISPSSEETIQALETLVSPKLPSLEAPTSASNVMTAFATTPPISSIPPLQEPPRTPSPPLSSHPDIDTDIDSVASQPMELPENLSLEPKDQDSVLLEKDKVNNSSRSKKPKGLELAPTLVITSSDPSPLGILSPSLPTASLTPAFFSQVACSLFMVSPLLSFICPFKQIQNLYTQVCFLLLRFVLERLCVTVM
The settings on record: protein: recombinant; tags: N-terminal GST; dsDNA, one strand shown. A digest of the protocol: as §1

The target in test [16] is T10, ETV2 (Homo sapiens, UniProt O00321 1-342).
T10 sequence: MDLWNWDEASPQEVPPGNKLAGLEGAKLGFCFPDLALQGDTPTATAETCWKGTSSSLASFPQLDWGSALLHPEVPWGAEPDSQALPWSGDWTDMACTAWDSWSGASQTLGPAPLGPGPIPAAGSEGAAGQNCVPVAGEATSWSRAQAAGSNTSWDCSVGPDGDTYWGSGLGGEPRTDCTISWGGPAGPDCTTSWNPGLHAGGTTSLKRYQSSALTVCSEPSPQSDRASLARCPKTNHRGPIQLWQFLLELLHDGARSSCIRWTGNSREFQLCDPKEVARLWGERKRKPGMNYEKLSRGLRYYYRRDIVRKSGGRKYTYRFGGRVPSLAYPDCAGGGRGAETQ
The settings on record: protein: recombinant; tags: N-terminal GST; dsDNA, one strand shown. Summed up: as §1

Test [17] concerns the target T11, ELF3 (Homo sapiens, UniProt P78545 1-371).
T11 sequence: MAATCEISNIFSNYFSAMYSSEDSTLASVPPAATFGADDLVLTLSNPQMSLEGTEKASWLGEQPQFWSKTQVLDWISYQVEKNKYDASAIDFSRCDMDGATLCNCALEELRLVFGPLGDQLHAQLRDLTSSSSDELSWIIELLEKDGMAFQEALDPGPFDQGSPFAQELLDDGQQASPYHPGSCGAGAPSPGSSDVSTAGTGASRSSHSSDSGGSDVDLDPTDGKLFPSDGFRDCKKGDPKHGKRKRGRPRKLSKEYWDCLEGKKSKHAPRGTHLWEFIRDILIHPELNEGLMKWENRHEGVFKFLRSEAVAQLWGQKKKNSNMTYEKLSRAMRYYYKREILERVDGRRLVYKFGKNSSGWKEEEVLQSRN
The settings on record: protein: recombinant; tags: N-terminal GST; dsDNA, one strand shown. A digest of the protocol:
as §1

Test [18] deals with CRX (Homo sapiens, UniProt O43186 1-299). As to conditions: protein: recombinant; tags: N-terminal GST; dsDNA, one strand shown. A digest of the protocol: as §1
Sequence of CRX (O43186 whole entry): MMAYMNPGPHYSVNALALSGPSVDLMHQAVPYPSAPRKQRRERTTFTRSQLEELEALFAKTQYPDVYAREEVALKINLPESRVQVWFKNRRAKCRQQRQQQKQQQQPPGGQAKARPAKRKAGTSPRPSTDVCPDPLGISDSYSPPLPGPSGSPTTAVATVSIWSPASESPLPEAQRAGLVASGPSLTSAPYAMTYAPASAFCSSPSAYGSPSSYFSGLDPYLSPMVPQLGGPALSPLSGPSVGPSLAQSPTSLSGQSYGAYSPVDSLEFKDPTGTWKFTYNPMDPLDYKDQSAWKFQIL

Sequence of ELF1 (P32519 whole entry): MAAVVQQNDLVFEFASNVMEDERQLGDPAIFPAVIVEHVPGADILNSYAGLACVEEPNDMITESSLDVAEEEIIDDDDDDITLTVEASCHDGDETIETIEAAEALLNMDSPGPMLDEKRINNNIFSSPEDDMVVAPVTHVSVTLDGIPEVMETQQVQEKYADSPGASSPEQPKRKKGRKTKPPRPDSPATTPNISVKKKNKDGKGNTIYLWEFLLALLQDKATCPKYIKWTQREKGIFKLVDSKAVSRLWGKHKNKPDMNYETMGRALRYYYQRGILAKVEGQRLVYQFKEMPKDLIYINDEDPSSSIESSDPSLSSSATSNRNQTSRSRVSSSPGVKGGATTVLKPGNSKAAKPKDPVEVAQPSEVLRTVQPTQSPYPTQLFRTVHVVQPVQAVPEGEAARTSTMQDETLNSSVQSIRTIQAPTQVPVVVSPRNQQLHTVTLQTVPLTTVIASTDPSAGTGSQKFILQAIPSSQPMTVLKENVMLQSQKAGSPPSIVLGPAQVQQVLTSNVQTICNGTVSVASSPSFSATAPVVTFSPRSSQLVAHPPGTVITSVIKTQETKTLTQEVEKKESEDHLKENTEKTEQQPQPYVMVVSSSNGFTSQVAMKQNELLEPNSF
Sequence of HSF1 (Q00613 whole entry): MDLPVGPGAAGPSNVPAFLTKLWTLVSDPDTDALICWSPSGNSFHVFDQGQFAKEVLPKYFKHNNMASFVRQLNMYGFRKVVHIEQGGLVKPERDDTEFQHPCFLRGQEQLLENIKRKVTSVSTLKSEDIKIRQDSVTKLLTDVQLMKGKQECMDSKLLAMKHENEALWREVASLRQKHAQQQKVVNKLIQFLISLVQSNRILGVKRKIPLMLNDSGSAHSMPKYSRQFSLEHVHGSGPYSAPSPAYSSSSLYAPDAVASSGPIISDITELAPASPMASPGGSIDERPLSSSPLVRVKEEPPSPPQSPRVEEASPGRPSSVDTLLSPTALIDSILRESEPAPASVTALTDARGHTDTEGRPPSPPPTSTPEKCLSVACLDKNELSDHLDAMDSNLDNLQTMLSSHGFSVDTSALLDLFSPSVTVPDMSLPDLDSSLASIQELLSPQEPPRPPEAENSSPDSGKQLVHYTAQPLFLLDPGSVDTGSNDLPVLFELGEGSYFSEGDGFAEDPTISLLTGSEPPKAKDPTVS
Sequence of SPIB (Q01892 whole entry): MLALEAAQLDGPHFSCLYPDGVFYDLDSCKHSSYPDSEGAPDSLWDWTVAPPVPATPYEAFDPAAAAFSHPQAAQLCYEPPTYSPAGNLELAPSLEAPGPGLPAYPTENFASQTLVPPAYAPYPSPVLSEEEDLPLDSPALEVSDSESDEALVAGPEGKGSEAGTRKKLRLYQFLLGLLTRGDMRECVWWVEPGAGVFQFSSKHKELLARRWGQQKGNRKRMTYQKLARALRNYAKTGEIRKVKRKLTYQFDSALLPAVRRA

In the case of CGATAT, the binding signal in test [1] is 1.14 fold enrichment (6-mer frequency, TF over GST control); in test [2] it was 1.03 fold enrichment (6-mer frequency, TF over GST control); in [3], 1.08 fold enrichment (6-mer frequency, TF over GST control); in test [4] it was 1.03 fold enrichment (6-mer frequency, TF over GST control); in test [5], 1.12 fold enrichment (6-mer frequency, TF over GST control); in test [6] it was 1.1 fold enrichment (6-mer frequency, TF over GST control). Moreover, the binding signal in test [7] is 1.03 fold enrichment (6-mer frequency, TF over GST control); in test [8] it was 1.02 fold enrichment (6-mer frequency, TF over GST control); in [9], 1.06 fold enrichment (6-mer frequency, TF over GST control); in [10], 1.07 fold enrichment (6-mer frequency, TF over GST control); in [11], 1.05 fold enrichment (6-mer frequency, TF over GST control); in [12] it was 1.06 fold enrichment (6-mer frequency, TF over GST control). Moreover, the binding signal was 1.11 fold enrichment (6-mer frequency, TF over GST control) in test [13]; 1.11 fold enrichment (6-mer frequency, TF over GST control) in test [14]; 1.19 fold enrichment (6-mer frequency, TF over GST control) in [15]; 1.19 fold enrichment (6-mer frequency, TF over GST control) in test [16]; 1.14 fold enrichment (6-mer frequency, TF over GST control) in [17]; 1.03 fold enrichment (6-mer frequency, TF over GST control) in test [18].

(Values after publication PMC7862700, “An all-to-all approach to the identification of sequence-specific readers for epigenetic DNA modifications on cytosine”.)
